Most compounds without a hit are left out; they make up all but 7.9% or so of the library.
LASV entry inh: blocks Lassa virus binding to or entry into cells; Lassa virus pseudotype entry inhibition, cell reporter; Potency, µM (series often up to 37.9 µM), for the others: at the highest dose activity change, negative = inhibition, hits mostly inhibitors; 1.2% of 300,000 active; calls by dose curve; tested in HEK293 cells; note: potency is the fitted concentration of half-maximal effect; nearly all actives have a fitted effect of over 50% in size
FMDV inh: foot and mouth disease virus antiviral activity | FMDV antiviral cell-based qHTS | Potency, µM (series often up to 57.9 µM), inactives show top-dose activity change, negative = inhibition, usual class: inhibitors | 1.2% of 410,000 active; calls by dose curve; tested in HEK293T cells; note: read-out not given here; potency is the fitted concentration of half-maximal effect; nearly all actives have a fitted effect of over 45% in size
HCMV inh: human cytomegalovirus inhibition. HFF cells, HCMV-luciferase reporter, 72 h; active compounds read low. activity change, negative = inhibition, % at 57.5 µM. 4.5% of 410,000 active. AID 1259415; in the data active = activity change below about -60%; inconclusive = no clear call, values can overlap the other calls; inactive = above about -39%
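Luciferase read-out from HCMV-luciferase-infected HFFs (MOI 1 PFU/cell) 72 h post infection at 37C; compounds added after 16 h cell attachment; activity normalized between buffer-only basal and Salinomycin (10uM) inhibitor controls.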
HCV inhibitor: blocks hepatitis C virus | Huh7.5.1 HCVcc-Cre infection, luciferase reporter, 44 h | Potency, µM (titrated, usually from 41.8 µM), for inactives: at the highest dose activity change, negative = inhibition, usual class: inhibitors | 3.4% of 340,000 active | AID 651820; active = well fitted inhibition curve with a large enough effect; inconclusive = small, poorly fitted or top-dose-only effect, or another doubt; inactive = no such curve, though single readings can be large or run the other way; note: potency is the fitted concentration of half-maximal effect
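Whole-lifecycle infectious HCVcc-Cre system; cells 1,000/well, compound then virus (~0.5 moi) added 4 h after plating, 44 h culture. Luciferase read 15 sec following 15 min substrate incubation, room temp.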
MARV entry inh: Marburg virus entry inhibition. Marburg virus pseudotyped entry inhibition, cell reporter. Potency, µM (titrated, usually from 37.8 µM), inactives show at the highest dose activity change, negative = inhibition, actives largely listed as inhibitors. 1.8% of 300,000 active. AID 540276; calls by dose curve; tested in HEK293 cells; note: potency is the fitted concentration of half-maximal effect
* hit, by the source's call; ? = inconclusive; / = not tested or not shown; ! = a repeat was not active; [ ] = dose if it differs, or a comment. % is set by controls: 0 for no effect and ±100 for the full control effect.

SMILES	LASV entry inh	FMDV inh	HCMV inh	HCV inhibitor	MARV entry inh
COc1ccc(CCNC(=O)COc2ccc(N(C)S(=O)(=O)c3ccc(C)cc3)cc2)cc1OC	?	-7%	-34	?	?
O=C(Nc1ccc(S(=O)(=O)N2C[C@@H]3C[C@@H](C2)c2cccc(=O)n2C3)cc1)c1ccc(F)cc1	/	-4%	-22	?	-4%
CCOc1ccc(CCNC(=O)CN2C(=O)C(CC)Oc3ccccc32)cc1OCC (stereo not drawn)	-16%[46.1 µM]	-15%	-39	/	/
CC(=O)Nc1ccc(S(=O)(=O)Nc2ccccn2)cc1	-2%	-11%	30	14%	17%[46.1 µM]
C#CC(=O)N(c1cc(OC)ccc1OC)C(C(=O)NC1CCCC1)c1cccs1 (stereo not drawn)	3.5µM*	?	/	/	2µM*
Cc1nn(C)c(C(=O)Nc2ccn(C34CC5CC(CC(C5)C3)C4)n2)c1[N+](=O)[O-]	?	?	-62*	8%	?
S=C1SCN(CC2CC2)CN1CC1CC1	-31%[46.1 µM]	-22%	-77*	?	6%[46.1 µM]
CC(=O)NC1=C(Nc2ccc(N(C)C)cc2)C(=O)c2ccccc2C1=O	1.6µM*	-12%	-88*	?	?
CC(=O)Nc1ccc(S(=O)(=O)N(c2cccnc2)S(=O)(=O)c2ccc(NC(C)=O)cc2)cc1	0.82µM*	-9%	-24	?	?
CC1=C(Nc2ccc(C(=O)O)cc2)C(=O)c2ccccc2C1=O	/	9%	76	?	/
Cc1ccc(NC(=O)CCC(=O)N2CCC(C)CC2)c([N+](=O)[O-])c1	/	-14%	0	10%	/
CN(C)CCCN(C(=O)c1cc(-c2cccs2)nc2ccccc12)c1nc2ccc(F)cc2s1	6.3µM*	-17%	18	?	?
COc1cc(OC)cc(C(=O)Nc2ccc(C(=O)Nc3ccccc3OC)cc2)c1	-21%[46.1 µM]	-17%	-5	11µM*	?
CCc1c(-c2ccc(Cl)cc2)ncn1Cc1cccc(-c2ccccc2)c1	/	?	-35	/	/
O=C(Nc1ccc(-c2csc(Nc3ccccc3)n2)cc1)c1cc([N+](=O)[O-])cc(C(F)(F)F)c1	/	25µM*	-74*	?	/
Nc1c(C(=O)Nc2ccc(Cl)cc2F)sc2nc(-c3cccs3)ccc12	-18%[46.1 µM]	41%	-5	/	?
CC1Cc2ccccc2N1Cc1cc(=O)c(OCC(=O)Nc2ccccc2)co1 (stereo not drawn)	-25%	-6%	-16	?	-3%
COc1ccc(/C=N/NC(=O)CN(CCc2ccccc2)S(=O)(=O)c2ccc(NC(C)=O)cc2)cc1OC	?	-10%	33	-15%	?
Cc1ccc(C)c(Cn2cnc3ccccc3c2=O)c1	-1%[46.1 µM]	20%	-15	/	-12%[46.1 µM]
FC(F)(F)c1cc(CN2CCC3(CCNCC3)CC2)cc(C(F)(F)F)c1	/	-3%	/	/	/
C/C(N[C@@H]1CSCC1O)=C1/C(=O)CC2[C@@H]1C2(C)C (stereo partly drawn)	/	-11%	/	/	/
COc1cccc2c1cc1c(=O)n(CC(=O)NCc3ccco3)nc(C)n12	/	1%	-16	/	-2%[46.1 µM]
COc1cc2c(cc1OC)C(c1c(O)n(CCc3ccccc3)c(=S)[nH]c1=O)NCC2 (stereo not drawn)	11%[46.1 µM]	5%	-64*	-9%	8%[46.1 µM]
CC(OC(=O)c1ccc(NC(=O)CC#N)cc1)C(=O)NC(c1ccccc1)c1ccccc1 (stereo not drawn)	-18%	-3%	-30	8%	?
CCOC(=O)c1cc(-c2ccc(OC)cc2)n(CCC(=O)Nc2nc3ccc(OCC)cc3s2)c1C	1%[46.1 µM]	-10%	39	/	/
SMILES	LASV entry inh	FMDV inh	HCMV inh	HCV inhibitor	MARV entry inh
Cc1ccc(-n2nnnc2SCn2nnc3ccccc3c2=O)c(C)c1	?	?	-86*	?	-11%
Cc1cc(NCCCn2ccnc2)n2ncc(-c3ccc(Cl)cc3)c2n1	?	3%	14	7.1µM*	?
Cc1ccsc1/C=C/c1n[nH]c(=O)c(C#N)c1C	2%	2%	?	8%	0%[46.1 µM]
CC(C)C(=O)N1CCN(c2ccc([N+](=O)[O-])c(NC(C)c3ccccc3)c2)CC1 (stereo not drawn)	?	?	-14	?	?
Cc1ccc2cccc(NC(=O)c3ccc(-c4cccc([N+](=O)[O-])c4)o3)c2n1	4%[46.1 µM]	-1%	-22	/	-9%[46.1 µM]
CCOC(=O)c1sc(NC(=O)CSc2nnc(-c3ccco3)n2CC)c(C(=O)OCC)c1C	-13%	/	49	10µM*!	?
CCOC(=O)C(=C1Nc2ccccc2N1)n1c(-c2cccnc2)nc2ccccc21	/	5%	144	/	/
Oc1c(C(c2ccccc2Cl)N2CCN(Cc3ccccc3)CC2)sc2nc(-c3ccco3)nn12 (stereo not drawn)	1%[46.1 µM]	-5%	1	/	/
O=C(COc1cccc(C(F)(F)F)c1)Nc1ccc(S(=O)(=O)N2CCCC2)cc1	-10%	?	18	11µM*	-17%
COC(=O)c1nc(NC(=O)c2ccccc2Br)n[nH]1	-2%[46.1 µM]	20µM*	25	5%	-14%[46.1 µM]
Nc1ccc(C(=O)N/N=C\c2cc(N=Nc3cccc4ccccc34)ccc2O)cc1	?	15%	-102*	11µM*	16µM*
Cc1ccccc1NC(=O)C1CCN(S(=O)(=O)c2cccc3nonc23)CC1	6%[46.1 µM]	12%	4	-4%	-7%[46.1 µM]
Cc1ccc(NC(=O)COc2cccc(C)c2C)cc1S(=O)(=O)N1CCCCCC1	11µM*	?	?	6.3µM*	?
COc1ccc(-n2c(SCC(=O)O)nc3sc4c(c3c2=O)CCC4)cc1	-1%	-5%	-17	3%	?
c1ccc(C(c2nnnn2C2CCCC2)N2CCN(c3ccccc3)CC2)cc1 (stereo not drawn)	18µM*	-4%	-25	-3%	?
Cc1ccccc1Cn1ccc(NC(=O)CCSc2nc(-c3ccco3)cc(C(F)(F)F)n2)n1	-27%	0%	7	3.2µM*	1.1µM*!
COc1ccc(C2c3c(-c4ccccc4O)n[nH]c3C(=O)N2Cc2ccco2)cc1 (stereo not drawn)	0.58µM*	-3%	?	-26%	-25%
Cc1cnc(NC(=O)c2sc(Nc3ccccc3)nc2N)o1	/	50%	68	?	/
OC[C@@H]1CN(Cc2ccc(Cl)cc2)C[C@H](n2cnc3c(NC4CC4)ncnc32)O1	/	-23%	49	/	/
COc1ccc2oc(=O)c(C(=O)N3CCN(C(=O)c4ccco4)CC3)cc2c1	?	5%	8	25%	0%[46.1 µM]
Cc1cc(-c2nnc(CCC(=O)NCc3ccc(OC(F)(F)F)cc3)o2)no1	/	18%	-12	7%	/
COc1cccc(NC(CNS(=O)(=O)c2ccc(C)cc2)c2ccccc2)c1 (stereo not drawn)	-8%[46.1 µM]	-11%	-22	/	-26%[46.1 µM]
CN(C)c1ccc(C=C2C(=O)NC(=S)NC2=O)cc1	?	28µM*	22	?	?
CC(Nc1ncnc2ccccc12)c1ccccc1 (stereo not drawn)	?	?	-82*	4.5µM*	?
CCOc1nc2c(c(-c3cccs3)c1C#N)Cc1ccccc1-2	3%	-22%	21	-3%	11%[46.1 µM]

Assay outcomes from PubChem.
